Measurements reported in PubChem BioAssay (Tox21).
Inconclusive results are not listed. Activity calls are given as the source filed them. Unless noted, the call rests on the fitted dose curve.

What was measured:
[1] = Nuclear factor erythroid 2-related factor 2/antioxidant responsive element (Nrf2/ARE) small molecule agonists: qHTS cell viability counter screen in human keratinocytes (AID 1919968; active means well fitted curve in the direction sought with a large enough effect in the repeat runs; an effect the other way counts as inactive or inconclusive; further: nearly all actives have a fitted effect of over 55% in size)
Outline: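 Stably transfected HaCaT (KeratinoSens), 1,500/well. Test agents in DMSO were applied for 23 h, 37 C/5% CO2. CellTiter-Fluor was incubated 1 h before the fluorescence read.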

[2] = Nuclear factor erythroid 2-related factor 2/antioxidant responsive element (Nrf2/ARE) small molecule agonists: luciferase reporter gene qHTS assay in human keratinocytes (AID 1919969); further: nearly all actives have a fitted effect of over 35% in size
[3] = molecular target: Gonadotropin-releasing hormone receptor (Homo sapiens) (UniProt P30968); experiment: Human gonadotropin-releasing hormone receptor (GnRHR) small molecule agonists, calcium flux assay in GnRHR-HEK293 cells (AID 1920063); further: nearly all actives have a fitted effect of over 35% in size
Sequence of Gonadotropin-releasing hormone receptor (Homo sapiens) (P30968 whole entry, looked up): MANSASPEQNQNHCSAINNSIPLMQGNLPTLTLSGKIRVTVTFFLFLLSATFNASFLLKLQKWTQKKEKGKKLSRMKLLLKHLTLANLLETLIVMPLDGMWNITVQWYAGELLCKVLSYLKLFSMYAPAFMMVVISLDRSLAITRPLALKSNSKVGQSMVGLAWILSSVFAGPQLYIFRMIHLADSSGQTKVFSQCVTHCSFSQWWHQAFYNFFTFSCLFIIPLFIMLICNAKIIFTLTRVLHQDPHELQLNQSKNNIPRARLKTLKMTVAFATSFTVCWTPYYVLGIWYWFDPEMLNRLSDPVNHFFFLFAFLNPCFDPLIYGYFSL
Outline: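 Stable human GnRHR HEK293 line. 18 h plating, then calcium dye for 1 h at 37 C. Agonist-mode compound addition from DMSO stocks; fluorescence monitored 3 min.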

[4] = molecular target: KiSS-1 receptor (Homo sapiens) (UniProt Q969F8); experiment: Human kisspeptin (KISS1R) small molecule agonists, calcium flux assay in KISS1R-HEK293 cells (AID 1920064; active means well fitted curve in the direction sought with a large enough effect in the repeat runs; an effect the other way counts as inactive or inconclusive)
Sequence of KiSS-1 receptor (Homo sapiens) (Q969F8 whole entry, looked up): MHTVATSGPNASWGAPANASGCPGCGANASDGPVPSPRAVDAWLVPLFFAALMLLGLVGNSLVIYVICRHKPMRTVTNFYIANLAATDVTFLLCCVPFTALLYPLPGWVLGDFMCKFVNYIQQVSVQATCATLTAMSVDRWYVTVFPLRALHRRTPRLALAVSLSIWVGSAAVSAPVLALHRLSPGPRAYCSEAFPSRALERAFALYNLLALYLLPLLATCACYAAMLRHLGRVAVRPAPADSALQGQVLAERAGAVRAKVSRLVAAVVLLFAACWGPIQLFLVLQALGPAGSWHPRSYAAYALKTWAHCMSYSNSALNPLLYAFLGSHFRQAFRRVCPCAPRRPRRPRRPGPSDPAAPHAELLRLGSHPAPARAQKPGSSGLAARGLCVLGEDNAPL
Outline: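 After overnight (18 h) culture at 37 C/5% CO2, human KISS1R-HEK293 cells received calcium dye for 1 h, then test compound; emission at 540 nm (excitation 480 nm) was tracked for 3 min.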

[5] = G protein-coupled receptor (GPCR) small molecule agonists, calcium flux assay: HEK293 wild type cell line counter screen (AID 1920065)
Outline: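 Following 18 h incubation at 37 C/5% CO2, plates got calcium dye for 1 h; compounds, ATP or DMSO were then pinned in and fluorescence followed kinetically (480/540 nm).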

[6] = p53 small molecule agonists, cell-based qHTS assay with human liver microsomes (AID 1963577);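 further: p53 response element beta-lactamase reporter cells with liver microsomes plus NADPH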
Outline: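 Reporter activation was measured by LiveBLAzer fluorescence intensity in p53RE-bla cells, which had been exposed to compounds for 16 h at 37 C alongside 0.5 mg/mL human liver microsomes and 0.5 mg/mL NADPH (final concentrations).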

[7] = p53 small molecule agonists, cell-based qHTS assay with rat liver microsomes (AID 1963578)
Outline: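 Compound in DMSO added to p53RE-bla cells 5 h post-plating; rat microsomes/NADPH 0.5 mg/mL final; 16 h, 37 C; LiveBLAzer 2 h RT.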

[8] = p53 small molecule agonists, cell-based qHTS assay with human liver microsomes: qHTS cell viability counter screen (AID 1963579); further: nearly all actives have a fitted effect of over 45% in size
Outline: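 HLM-supplemented (0.5 mg/mL final) and NADPH-supplemented (0.5 mg/mL final) p53RE-bla cultures, 4,000 cells per well, were dosed with compounds in DMSO for 16 h at 37 C; luminescent ATP detection (CellTiter-Glo, 30 min, room temperature) quantified surviving cells.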

[9] = p53 small molecule agonists, cell-based qHTS assay with rat liver microsomes: qHTS cell viability counter screen (AID 1963580); further: nearly all actives have a fitted effect of over 45% in size
Outline: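 Cytotoxicity counter screen: intracellular ATP measured by CellTiter-Glo luminescence in the same wells as the beta-lactamase reporter read, on HCT-116 p53RE-bla cells exposed 16 h at 37 C to compounds with rat liver microsomes and NADPH, each 0.5 mg/mL final.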

[10] = p53 small molecule agonists, cell-based qHTS assay: qHTS cell viability counter screen (AID 1963581); further: nearly all actives have a fitted effect of over 45% in size
Outline: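 qHTS counter screen: 16 h compound exposure at 37 C of p53RE-bla HCT-116 cells (4,000 per well, seeded 5 h prior), cell viability by ATP luminescence.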

[11] = p53 small molecule agonists, cell-based qHTS assay (AID 1963582; active means well fitted activation curve with a large enough effect in the signal ratio in the repeat runs, not every such curve was filed as active; the % refers to the signal ratio)
Outline: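 Measured: fluorescence from cleaved LiveBLAzer substrate. System: p53RE-bla cells, 16 h compound treatment at 37 C, 2 h substrate step at room temperature.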

[12] = molecular target: 5-hydroxytryptamine receptor 2A (Homo sapiens) (UniProt P28223); experiment: 5-hydroxytryptamine receptor 2A (HTR2A) small molecule antagonists, cell-based qHTS assay (AID 1963586); further: nearly all actives have a fitted effect of over 45% in size
Sequence of 5-hydroxytryptamine receptor 2A (Homo sapiens) (P28223 whole entry, looked up): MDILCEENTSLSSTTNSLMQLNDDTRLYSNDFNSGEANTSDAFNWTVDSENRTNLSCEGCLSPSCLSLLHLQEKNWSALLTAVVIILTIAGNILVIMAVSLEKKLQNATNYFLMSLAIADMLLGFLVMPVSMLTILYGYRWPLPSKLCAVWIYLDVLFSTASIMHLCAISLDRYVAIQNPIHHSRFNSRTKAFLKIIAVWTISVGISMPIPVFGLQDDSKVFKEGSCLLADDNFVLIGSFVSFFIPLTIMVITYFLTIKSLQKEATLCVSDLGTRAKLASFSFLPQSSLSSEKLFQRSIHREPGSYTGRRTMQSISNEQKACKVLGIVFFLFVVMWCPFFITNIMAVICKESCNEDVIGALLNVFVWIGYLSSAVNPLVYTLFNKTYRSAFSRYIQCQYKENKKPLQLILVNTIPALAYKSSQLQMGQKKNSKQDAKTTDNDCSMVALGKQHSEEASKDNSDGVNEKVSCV
Outline: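 CHO cells stably expressing human HTR2A were plated for 18 h at 37 C, then loaded with calcium dye for 1 h. Compounds were preincubated 5 min at room temperature before DOI (4 nM solution) was added. Kinetic fluorescence was read for 3 min.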

[13] = molecular target: 5-hydroxytryptamine receptor 2A (Homo sapiens) (UniProt P28223); experiment: 5-hydroxytryptamine receptor 2A (HTR2A) small molecule agonists, cell-based qHTS assay (AID 1963587); further: nearly all actives have a fitted effect of over 30% in size
Outline: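 CHO cells stably expressing human HTR2A, plated 18 h, loaded with calcium dye 1 h at 37 C. Agonist mode: compounds added and intracellular calcium fluorescence recorded kinetically for 2 min at 1 sec intervals.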

[14] = molecular target: Muscarinic acetylcholine receptor M1 (Homo sapiens) (UniProt P11229); experiment: Cholinergic receptor muscarinic 1 (CHRM1) small molecule antagonists, cell-based qHTS assay (AID 1963588); further: nearly all actives have a fitted effect of over 40% in size
Sequence of Muscarinic acetylcholine receptor M1 (Homo sapiens) (P11229 whole entry, looked up): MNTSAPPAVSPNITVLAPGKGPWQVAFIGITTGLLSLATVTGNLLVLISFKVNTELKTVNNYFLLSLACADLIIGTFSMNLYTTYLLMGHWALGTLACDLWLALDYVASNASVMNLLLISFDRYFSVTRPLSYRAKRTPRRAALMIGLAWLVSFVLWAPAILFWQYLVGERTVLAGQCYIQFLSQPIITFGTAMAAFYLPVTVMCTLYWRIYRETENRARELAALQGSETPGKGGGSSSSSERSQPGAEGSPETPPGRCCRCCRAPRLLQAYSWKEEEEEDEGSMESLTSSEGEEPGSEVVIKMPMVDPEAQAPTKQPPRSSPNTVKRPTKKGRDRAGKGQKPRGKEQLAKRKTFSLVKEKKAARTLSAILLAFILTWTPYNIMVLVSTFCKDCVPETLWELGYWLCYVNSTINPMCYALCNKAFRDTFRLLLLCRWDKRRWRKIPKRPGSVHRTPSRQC
Outline: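 Compounds were tested at 15 concentrations in three independent runs. Dye-loaded CHRM1-CHO cells were exposed 5 min at room temperature before stimulation by acetylcholine added at 50nM. Intracellular calcium was read kinetically on FDSS for 3 min.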

[15] = molecular target: Muscarinic acetylcholine receptor M1 (Homo sapiens) (UniProt P11229); experiment: Cholinergic receptor muscarinic 1 (CHRM1) small molecule agonists, cell-based qHTS assay (AID 1963589); further: nearly all actives have a fitted effect of over 35% in size
Outline: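 Kinetic fluorescence (1 s intervals) of calcium-sensitive dye in human M1 CHO cells after compound addition; cells pre-incubated 18 h at 37 C/5% CO2 and dye-loaded 1 h.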

[16] = cAMP Responsive Elements (CRE) small molecule agonists, cell-based qHTS assay (AID 1963590)
Outline: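 Test agents in DMSO were incubated 3 h at 37 C/5% CO2 with CRE-bla HEK 293T cells seeded 18 h earlier; LiveBLAzer B/G FRET substrate was added and read after 2 h at room temperature.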

[17] = cAMP Responsive Elements (CRE) small molecule antagonists, cell-based qHTS assay (AID 1963591; active means well fitted inhibition curve with a large enough effect in the signal ratio in the repeat runs, not every such curve was filed as active; the % refers to the signal ratio)
Outline: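 Reporter line CRE-bla HEK 293T in dialyzed-FBS DMEM; cells preincubated 18 h, treated 3 h with compound plus NKH477 (0.25 uM final); LiveBLAzer FRET, 2 h RT.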

[18] = molecular target: Beta-2 adrenergic receptor (Homo sapiens) (UniProt P07550); experiment: Adrenergic beta2 receptor (ADRB2) small molecule antagonists, cell-based qHTS assay (AID 1963592); further: series mostly up to about 92 µM; nearly all actives have a fitted effect of over 50% in size
Sequence of Beta-2 adrenergic receptor (Homo sapiens) (P07550 whole entry, looked up): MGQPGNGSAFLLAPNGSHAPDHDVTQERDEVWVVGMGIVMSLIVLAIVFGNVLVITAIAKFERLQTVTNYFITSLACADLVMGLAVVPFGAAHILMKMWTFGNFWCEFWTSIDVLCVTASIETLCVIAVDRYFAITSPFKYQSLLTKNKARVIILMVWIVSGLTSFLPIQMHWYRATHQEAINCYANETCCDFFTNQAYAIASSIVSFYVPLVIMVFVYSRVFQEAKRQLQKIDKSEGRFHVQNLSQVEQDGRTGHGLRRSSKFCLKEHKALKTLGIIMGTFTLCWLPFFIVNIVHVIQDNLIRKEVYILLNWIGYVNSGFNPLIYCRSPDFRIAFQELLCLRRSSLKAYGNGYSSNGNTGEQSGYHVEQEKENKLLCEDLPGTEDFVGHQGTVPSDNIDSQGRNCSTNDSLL
Outline: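 Assay format: CHO-ADRB2 cells, 18-20hr seeding at 37C/5% CO2, then compound plus 1nM isoproterenol agonist mix for 0.5hr RT. Homogeneous time-resolved fluorescence cAMP detection after 1hr, expressed as 665/615 nm ratio.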

[19] = molecular target: D(2) dopamine receptor (Homo sapiens) (UniProt P14416); experiment: Dopamine D2 receptor (DRD2) small molecule agonists, cell-based qHTS assay (AID 1963594); further: nearly all actives have a fitted effect of over 35% in size
Sequence of D(2) dopamine receptor (Homo sapiens) (P14416 whole entry, looked up): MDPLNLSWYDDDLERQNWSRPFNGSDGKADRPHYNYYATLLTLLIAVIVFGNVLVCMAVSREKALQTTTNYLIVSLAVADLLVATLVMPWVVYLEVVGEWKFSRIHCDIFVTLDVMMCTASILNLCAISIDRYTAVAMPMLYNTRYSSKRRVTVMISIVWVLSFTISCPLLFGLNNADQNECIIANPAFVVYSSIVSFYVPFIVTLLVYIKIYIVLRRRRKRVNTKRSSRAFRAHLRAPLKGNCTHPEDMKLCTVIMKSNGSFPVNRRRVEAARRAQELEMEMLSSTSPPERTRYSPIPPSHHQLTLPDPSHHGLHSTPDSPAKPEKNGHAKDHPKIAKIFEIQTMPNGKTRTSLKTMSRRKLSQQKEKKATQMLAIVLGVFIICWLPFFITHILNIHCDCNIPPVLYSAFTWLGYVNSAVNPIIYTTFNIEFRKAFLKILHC
Outline: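 HEK293 cells stably expressing human DRD2, pre-treated with PDE inhibitor Ro20-1724 (0.1 mM final) and compound 10 min at room temperature, then stimulated with NKH477 (200nM […]) for 30 min. cAMP read by HTRF (665/620 nm).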

[20] = molecular target: D(2) dopamine receptor (Homo sapiens) (UniProt P14416); experiment: Dopamine D2 receptor (DRD2) small molecule antagonists, cell-based qHTS assay (AID 1963595; active means well fitted inhibition curve with a large enough effect in the signal ratio in the repeat runs, with a control signal flat; the % refers to the signal ratio)
Outline: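 Stable D2 receptor HEK293 line, 24 h after seeding. Compound preincubated 10 min, then quinpirole (12 nM) with forskolin analogue NKH477 (200 nM), 30 min, room temperature. Detection by time-resolved FRET of cAMP.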

Measured: Potency

CC(C)CCCCCCOC(=O)c1ccccc1C(=O)OCCCCCCC(C)C
inactive: all assays above

OCC(Cl)CCl (stereo unspecified)
inactive: all assays above

CC(O)CN(CC(C)O)CC(C)O (stereo unspecified)
not listed: [19]
inactive: all other assays above

CCc1ccccc1C
inactive: all assays above

Cc1cnc[nH]1
not listed: [19]
inactive: all other assays above

CCOS(C)(=O)=O
not listed: [20]
inactive: all other assays above

COc1cc(OC)nc(NC(=O)NS(=O)(=O)c2ncccc2C(=O)N(C)C)n1
inactive: all assays above

ClCC1CO1 (stereo unspecified)
not listed: [19]
inactive: all other assays above
